# Laboratory results from PubChem BioAssay (Tox21).
# Values joined by “and” are separate entries in the source; they are usually repeats but may differ in a detail not shown here. Equal values may be shown once. Inconclusive results are not listed. Some structures have more than one record in an assay (separate samples or runs), and their calls can disagree. Active and inactive are the calls of the source. Calls come from the whole dose curve; as a rule, active = well fitted curve in the direction sought with a large enough effect in the repeat runs; inconclusive = weak or mixed curves; inactive = no such curve, though single readings can be large; an effect the other way counts as inactive or inconclusive.
# Experiment: A CellTox Green Cytotoxicity Assay to monitor cytotoxicity in HEK293 cells - 40 hour (AID 1224871); note: nearly all actives have a fitted effect of over 45% in size; note: potency is the fitted concentration of half-maximal effect
# Conditions: CellTox Green fluorescence; series mostly up to 76.8 µM; cytotoxicity increase: at the top concentration
# Method in brief: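 Tox21 screen in HEK293: membrane-impermeant cyanine dye fluoresces on binding dead-cell DNA; compound pinned 5 h post-seeding, plates held at 37 C, signal read repeatedly through 40 h.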
# % is set by controls: 0 for no effect and ±100 for the full control effect.
Structure (SMILES),cytotoxicity increase,Potency
CC1=C(C)S(=O)(=O)CCS1(=O)=O,2.69% (inactive),
C=C(C)C(=O)O[C@H]1C[C@@H]2CC[C@@]1(C)C2(C)C,,12.2 µM (active) and inactive
CN(C)CCOCCN(C)C,,inactive and 43.6 µM (active)
CN(C)CCCN,,inactive
Nc1ccccc1[N+](=O)[O-],,inactive
O=C(O)c1ccccc1C(c1ccc(O)cc1)c1ccc(O)cc1,,inactive
CC[C@H](C)C(=O)O[C@H]1C[C@@H](C)C=C2C=C[C@H](C)[C@H](CC[C@@H]3C[C@@H](O)CC(=O)O3)[C@H]21,5.28% (inactive),
O=C(O)CCCC[C@@H]1SC[C@@H]2NC(=O)N[C@@H]21,,inactive
CCCCC(CC)COC(=O)CS (stereo not drawn),,inactive
CSCCC=O,,inactive
Cc1cccnc1,,inactive

# Experiment: qHTS RealTime-Glo MT Cell Viability Assay in HEK293 cells - 16 hour (AID 1224872); note: nearly all actives have a fitted effect of over 50% in size; note: potency is the fitted concentration of half-maximal effect; for activity change, negative = cytotoxicity: top concentration of the series differs between compounds
# Conditions: RealTime-Glo luminescence; series mostly up to 76.8 µM; activity change, negative = cytotoxicity: at the top concentration
# Method in brief: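 Quantitative high-throughput screen of the Tox21 10K library in HEK293: cells and RealTime-Glo reagents plated together, compound added at 5 h, luminescence monitored through 40 h at 37 C.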
Structure (SMILES),Potency,"activity change, negative = cytotoxicity"
Nc1cc([N+](=O)[O-])ccc1O,inactive,
Cc1cccc(O)c1,inactive,
O=C(CC(C(=O)OC1CCCCC1)S(=O)(=O)O)OC1CCCCC1 (stereo not drawn),inactive,
N[C@@H](Cc1cc(I)c(Oc2cc(I)c(O)c(I)c2)c(I)c1)C(=O)O,inactive,
Fc1ccc(Br)cc1,inactive,
CCCCCCCCCCCCc1ccccc1,inactive,
CCCCCC1=CCCC1=O,inactive,
CC(C)(N)CO,inactive,
OCC(CO)(CBr)CBr,inactive,
CCC(O)OCCCOC (stereo not drawn),inactive,
O=c1[nH]nnc2ccccc12,inactive,
COS(C)(=O)=O,inactive,
COCCCOc1ccnc(CS(=O)c2nc3ccccc3[nH]2)c1C (stereo not drawn),10.9 µM (active) and inactive,
COc1ccc(Nc2ccccc2)c(C)c1,,-1.9% (inactive)
CC1=C(C)S(=O)(=O)CCS1(=O)=O,,17.3% (inactive)
CN(C)CCOCCN(C)C,inactive,
CN(C)CCCN,inactive,
Nc1ccccc1[N+](=O)[O-],inactive,
O=C(O)c1ccccc1C(c1ccc(O)cc1)c1ccc(O)cc1,inactive,
O=C(O)CCCC[C@@H]1SC[C@@H]2NC(=O)N[C@@H]21,inactive,
CSCCC=O,inactive,
c1ccc2c(c1)ccc1ccccc12,,-3.01% (inactive)

# Experiment: qHTS RealTime-Glo MT Cell Viability Assay in HepG2 cells - 8 hour (AID 1224873); note: nearly all actives have a fitted effect of over 55% in size
# Conditions: RealTime-Glo luminescence; series mostly up to 76.8 µM; viability change, negative = cytotoxic: at the top concentration
# Method in brief: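 HepG2 cells (600/well) mixed with RealTime-Glo MT reagent, settled 5 h at 37 C/5% CO2 before compound addition. Nonlytic NanoLuc luminescence from viable-cell prosubstrate reduction read repeatedly during 40 h treatment at 37 C.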
row,Structure (SMILES),outcome
1,OCCOCCOCCO,inactive
2,CC(C)CC(=O)CC(C)C,inactive
3,Nc1cc([N+](=O)[O-])ccc1O,inactive
4,CCC(O)OC(O)CC (stereo not drawn),inactive
5,O=C(CC(C(=O)OC1CCCCC1)S(=O)(=O)O)OC1CCCCC1 (stereo not drawn),inactive
6,C[C@H]1C[C@@H]2[C@H]([C@@H](O)C[C@@]3(C)[C@H]2CC[C@]3(O)C(=O)CO)[C@@]2(C)C=CC(=O)C=C12,inactive
7,O=C(Oc1ccccc1)c1ccccc1,inactive
8,CCc1cccc(C)c1N,inactive
9,CCCCCC1=CCCC1=O,inactive
10,CC(C)(N)CO,inactive
11,CC(=O)CC(=O)Nc1ccccc1C,inactive
12,CCC(O)OCCCOC (stereo not drawn),inactive
13,O=c1[nH]nnc2ccccc12,inactive
14,COS(C)(=O)=O,inactive
15,COCCCOc1ccnc(CS(=O)c2nc3ccccc3[nH]2)c1C (stereo not drawn),inactive
16,O=P(OC(CCl)CCl)(OC(CCl)CCl)OC(CCl)CCl,inactive
17,CC1=C(C)S(=O)(=O)CCS1(=O)=O,inactive
18,CN(C)CCOCCN(C)C,inactive
19,O=C(O)c1ccccc1C(c1ccc(O)cc1)c1ccc(O)cc1,inactive
20,CC[C@H](C)C(=O)O[C@H]1C[C@@H](C)C=C2C=C[C@H](C)[C@H](CC[C@@H]3C[C@@H](O)CC(=O)O3)[C@H]21,inactive
21,c1ccc2c(c1)ccc1ccccc12,inactive

# Experiment: qHTS RealTime-Glo MT Cell Viability Assay in HEK293 cells - 40 hour (AID 1224874); note: nearly all actives have a fitted effect of over 50% in size; note: potency is the fitted concentration of half-maximal effect
# Conditions: RealTime-Glo luminescence; max response: stronger effect = lower value
# Method in brief: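 HEK293 + NanoLuc + prosubstrate, 600 cells/well; 5 h, 37 C/5% CO2; compound 23 nL in DMSO by pintool; 37 C; luminescence read at 0, 8, 16, 24, 32 and 40 h time points.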
Structure (SMILES),max response,Potency
CCCCC(CC)COC(=O)C(C#N)=C(c1ccccc1)c1ccccc1 (stereo not drawn),-27.4% (inactive),
OCCOCCOCCO,-0.565% (inactive) and 3.8% (inactive),
CC(C)CC(=O)CC(C)C,3.78% (inactive) and -11.6% (inactive),
Nc1cc([N+](=O)[O-])ccc1O,-21.5% (inactive) and -15.3% (inactive),
Cc1cccc(O)c1,3.75% (inactive) and 3.48% (inactive),
CCC(O)OC(O)CC (stereo not drawn),5.86% (inactive) and 8.63% (inactive),
CCCCCCCCCCCCCCCO,0.0156% (inactive),
O=C(CC(C(=O)OC1CCCCC1)S(=O)(=O)O)OC1CCCCC1 (stereo not drawn),7.94% (inactive) and 16.6% (inactive),
C[C@H]1C[C@@H]2[C@H]([C@@H](O)C[C@@]3(C)[C@H]2CC[C@]3(O)C(=O)CO)[C@@]2(C)C=CC(=O)C=C12,-9.2% (inactive) and -9.81% (inactive),
N[C@@H](Cc1cc(I)c(Oc2cc(I)c(O)c(I)c2)c(I)c1)C(=O)O,12.3% (inactive) and 0.808% (inactive),
O=C(Oc1ccccc1)c1ccccc1,-9.85% (inactive) and 1.19% (inactive),
CCc1cccc(C)c1N,1.23% (inactive) and 1.97% (inactive),
ON=C1CCCCC1,-0.0267% (inactive) and 0.158% (inactive),
Fc1ccc(Br)cc1,11.6% (inactive) and 0.497% (inactive),
CCCCCCCCCCCCc1ccccc1,7.72% (inactive) and -4.38% (inactive),
CCCCCC1=CCCC1=O,5.34% (inactive) and -3.52% (inactive),
CC(C)(N)CO,5.94% (inactive) and 1.04% (inactive),
OCC(CO)(CBr)CBr,-5.13% (inactive) and 3.96% (inactive),

Structure (SMILES),max response,Potency
CC(=O)CC(=O)Nc1ccccc1C,-0.0445% (inactive) and -13.2% (inactive),
CCC(O)OCCCOC (stereo not drawn),1.35% (inactive) and 16.2% (inactive),
O=c1[nH]nnc2ccccc12,2.18% (inactive) and -25.5% (inactive),
COS(C)(=O)=O,0.0927% (inactive) and -3.51% (inactive),
COCCCOc1ccnc(CS(=O)c2nc3ccccc3[nH]2)c1C (stereo not drawn),-13.3% (inactive),9.74 µM (active)
O=P(OC(CCl)CCl)(OC(CCl)CCl)OC(CCl)CCl,,21.8 µM (active) and 49 µM (active)
COc1ccc(Nc2ccccc2)c(C)c1,2.22% (inactive) and -26.6% (inactive),
C=C(C)C(=O)O[C@H]1C[C@@H]2CC[C@@]1(C)C2(C)C,2.39% (inactive),15.4 µM (active)
CN(C)CCOCCN(C)C,0.168% (inactive) and 5.1% (inactive),
CN(C)CCCN,-0.421% (inactive) and -3.46% (inactive),
Nc1ccccc1[N+](=O)[O-],3.94% (inactive) and 2.64% (inactive),
O=C(O)c1ccccc1C(c1ccc(O)cc1)c1ccc(O)cc1,2.57% (inactive) and 12.8% (inactive),
CC[C@H](C)C(=O)O[C@H]1C[C@@H](C)C=C2C=C[C@H](C)[C@H](CC[C@@H]3C[C@@H](O)CC(=O)O3)[C@H]21,-8.74% (inactive) and -19.2% (inactive),
O=C(O)CCCC[C@@H]1SC[C@@H]2NC(=O)N[C@@H]21,6.98% (inactive) and 0.709% (inactive),
CCCCC(CC)COC(=O)CS (stereo not drawn),6.5% (inactive),19.5 µM (active)
CSCCC=O,4.41% (inactive) and 31% (inactive),
c1ccc2c(c1)ccc1ccccc12,-10.3% (inactive),
Cc1cccnc1,-5.56% (inactive) and 0.742% (inactive),
